A selection: hits, their analogues and other compounds. The true share with any hit is near 1.1%.
Granule exo inh: LAMP-1 surface exposure blockers, TALL-104 cells – cell-based, flow cytometry, MLPCN library, primary screen; inhibition, % at 10 µM; TALL-104 LAMP-1 surface exposure; cells stimulated with thapsigargin and PMA; 360,000 tested, 0.66% active;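 active means inhibition above about 55%, limit read from the data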
ABCB6 inh MLPCN: ABCB6 transporter inhibitors, primary screen, K562-ABCB6 cells, flow cytometry, MLPCN library; K562-ABCB6 porphyrin accumulation, 1 h; active compounds read low; 360,000 tested, 0.19% active; AID 602162, 2011; fluorescence ratio to DMSO, % at 10 µM;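 active means fluorescence ratio to DMSO below 75%, the collection mean minus 3 SD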;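 further: signal is porphyrin accumulated inside mitochondria; lower ratio means ABCB6 inhibition with less porphyrin fluorescence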
CaV13 FRET inh: Disruptors of the CACNA1D IQ motif to Ca2+-dependent inactivation inhibitor domain association, primary screening, Förster resonance energy transfer in intact living …. HEK cells, CFP/YFP FRET ICDI-IQ, plate reader, 10 min; percent FRET-ratio fall versus neutral wells. inhibition, % at 12.3 µM. 340,000 tested, 0.098% active. AID 743397;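 active means mean replicate inhibition of at least 30% and at least 1% of replicates passing that level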
VLA-4 inh: inhibition in human VLA-4 binding assay, primary screen, VLA-4 allosteric modulator project, MLPCN library, flow cytometry, VLA-4 expressing cells. inhibition, % (about 7 µM as worked out from the volumes in the protocol). Integrin alpha-4 (Homo sapiens), P13612. ligand binding flow cytometry. AID 2557, 2010. 330,000 tested, 0.2% active; in the data active means inhibition above about 50%
Target sequence (P13612 whole entry, looked up): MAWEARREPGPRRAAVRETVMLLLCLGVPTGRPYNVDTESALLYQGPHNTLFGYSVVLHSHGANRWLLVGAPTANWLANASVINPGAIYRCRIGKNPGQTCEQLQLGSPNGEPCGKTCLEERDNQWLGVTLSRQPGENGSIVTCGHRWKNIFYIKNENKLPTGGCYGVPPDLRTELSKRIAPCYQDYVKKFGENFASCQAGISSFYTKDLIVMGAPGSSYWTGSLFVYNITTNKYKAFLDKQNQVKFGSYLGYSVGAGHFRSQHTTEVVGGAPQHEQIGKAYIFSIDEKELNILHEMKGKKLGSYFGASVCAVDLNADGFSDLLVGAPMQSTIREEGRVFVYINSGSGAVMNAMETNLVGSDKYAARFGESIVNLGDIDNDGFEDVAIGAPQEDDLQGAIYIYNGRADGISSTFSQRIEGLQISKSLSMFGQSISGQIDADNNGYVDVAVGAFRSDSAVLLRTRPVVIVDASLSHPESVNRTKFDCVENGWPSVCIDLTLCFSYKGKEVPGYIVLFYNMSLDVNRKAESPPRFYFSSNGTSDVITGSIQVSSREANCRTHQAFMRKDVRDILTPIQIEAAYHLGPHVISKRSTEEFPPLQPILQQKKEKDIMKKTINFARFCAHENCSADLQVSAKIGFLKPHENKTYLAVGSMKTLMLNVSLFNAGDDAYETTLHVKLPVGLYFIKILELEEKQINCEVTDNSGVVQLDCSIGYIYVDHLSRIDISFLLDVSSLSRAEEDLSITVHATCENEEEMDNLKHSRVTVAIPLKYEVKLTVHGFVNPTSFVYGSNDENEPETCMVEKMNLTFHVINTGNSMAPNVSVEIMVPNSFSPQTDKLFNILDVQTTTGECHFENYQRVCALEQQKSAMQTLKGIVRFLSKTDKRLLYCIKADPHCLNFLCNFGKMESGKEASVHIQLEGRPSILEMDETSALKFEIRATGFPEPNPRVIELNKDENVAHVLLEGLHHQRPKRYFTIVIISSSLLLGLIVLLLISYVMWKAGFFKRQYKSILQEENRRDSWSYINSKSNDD
Exocytosis CP01: inhibitors of lytic granule exocytosis, confirmation, TALL-104 cells, flow cytometry, Cherry Pick01. inhibition, % at 10 µM. shares compounds with Granule exo inh. LAMP-1 externalization; stimulated with PMA plus thapsigargin. AID 651954, 2012. 1,500 tested, 11% active; in the data active means inhibition above about 60%
Large screens that a line does not name were inactive (follow-up assays come after a bar, where shown).

COc1ccc(NC(=O)C2CCN(C(=O)C3CC(=O)N(c4ccc(C)cc4)C3)CC2)c(OC)c1 (stereo not given)	Granule exo inh 69.0 | Exocytosis CP01 inactive
COc1ccc(-c2ccc3c(n2)CCCN3S(=O)(=O)c2ccccc2C)cc1	none (no result: Granule exo inh, ABCB6 inh MLPCN, VLA-4 inh)
CCN1CCc2c(sc(NC(=O)c3ccc(C(=O)c4ccccc4)cc3)c2C(N)=O)C1	none
O=C(NC(=S)Nc1ccc(CN2CCOCC2)cc1)c1ccc(-c2cccc(Cl)c2)o1	Granule exo inh 58.3 | Exocytosis CP01 inactive
COc1ccc(-c2cc(NC(C)=O)c3ncc(-c4ccccc4)n3c2)c(OC)c1	Granule exo inh 94.0 (no result: VLA-4 inh) | Exocytosis CP01 96.2
O=C(COC(=O)Cc1c[nH]c2ccccc12)NC1CCCCC1	Granule exo inh 77 | Exocytosis CP01 inactive
CN(Cc1ccc(C#CCCO)cc1)CC1CCCN(CCc2ccc(Cl)cc2)C1 (stereo not given)	Granule exo inh 70 | Exocytosis CP01 inactive
CS(=O)(=O)c1cccc(C(=O)NCc2ccccc2)c1	none
CCOC(=O)c1c(NC(=O)CSc2nnnn2-c2ccccc2OCC)sc2c1CC(C)(C)NC2(C)C	Granule exo inh 65 | Exocytosis CP01 63
COc1ccc(N(CC(=O)Nc2c(C)n(C)n(-c3ccccc3)c2=O)S(=O)(=O)c2ccc(F)cc2)cc1	none
CCOc1ccc(OCCN2C(=O)NC(Cc3c[nH]c4ccccc34)C2=O)cc1 (stereo not given)	none
Cc1cc(C(=O)N(C)CC(=O)Nc2ccccc2C(F)(F)F)c(C)o1	Granule exo inh 62 | Exocytosis CP01 inactive
O=C(Cc1csc(Nc2nc(=S)[nH]c3ccccc23)n1)NCc1ccc(Cl)cc1	none
CC(C)C[C@H]1CN([C@@H](CC(C)C)CN2CCC[C@H]2CN2C(=O)C(=O)NC[C@@H]2Cc2ccc(O)cc2)C(=O)C(=O)N1CC1CCCCCC1	none (no result: VLA-4 inh)
Cc1cccc(OCCOC(=O)c2c(-c3ccccc3)noc2C)c1	Granule exo inh 75 | Exocytosis CP01 inactive
CCOC(=O)c1ccc(NC(=O)CCS(=O)(=O)Cc2ccccc2)cc1	none
Clc1ccc2nc(N3CCNCC3)nc(-c3ccccc3)c2c1	Granule exo inh 86 | Exocytosis CP01 inactive
O=C(Nc1ccccc1)Nc1nc(-c2ccccc2)cs1	none
O=C(O)c1cc(NC(=O)c2ccc(Cl)c([N+](=O)[O-])c2)cc(C(=O)O)c1	none
NS(=O)(=O)c1ccc(CNC(=O)Cc2ccccc2F)cc1	none
CCOC(=O)N1CCC(NC(=O)C2CCCN(Cc3nc(-c4ccc(CC)cc4)oc3C)C2)CC1 (stereo not given)	Granule exo inh 62 | Exocytosis CP01 inactive
O=C(Nc1ccc(C(=O)N2CCOCC2)cc1)C1CC1	none (no result: VLA-4 inh)
CC1=C(C(=O)N(C(C)C)C(C)C)CC(CC(=O)NCC2CCCCC2)C(=O)N1Cc1ccc(C(C)(C)C)cc1 (stereo not given)	Granule exo inh 64.1 (no result: VLA-4 inh) | Exocytosis CP01 inactive
Cc1cc(N2CCN(C(=O)OC(C)(C)C)C[C@@H]2C)ccc1N1CCS(=O)(=O)CC1	none (no result: Granule exo inh, ABCB6 inh MLPCN, VLA-4 inh)
Cn1cc(CC(=O)Nc2ccc(Oc3cccnc3)cc2)c2ccccc21	none (no result: Granule exo inh, ABCB6 inh MLPCN, VLA-4 inh)
COc1ccc(/C=C/c2noc(-c3ccccc3O)n2)cc1	none
CNCc1ccccc1Sc1ccc(O)c(O)c1	Granule exo inh 81.5 | Exocytosis CP01 inactive
COc1ccc(Cn2c(SCc3ccccc3C)nc3cc(OC)c(OC)cc3c2=N)cc1	Granule exo inh 95.8 | Exocytosis CP01 inactive
Cc1nc(N2CCN(c3ccccn3)CC2)c2c(C)c(C(=O)N3CCN(c4ccccc4F)CC3)sc2n1	Granule exo inh 55.6 | Exocytosis CP01 inactive
Cc1ccc(NC(=O)CSc2nc3ccccc3c(=O)n2CCCN2CCCCC2)cc1Cl	Granule exo inh 79 | Exocytosis CP01 inactive
CCN(Cc1ccc(C#CCCO)cc1)CC1CCCN(CCc2cccc(F)c2)C1 (stereo not given)	Granule exo inh 88 | Exocytosis CP01 inactive
CC(C)(C)c1ccc(C#C[C@@H]2C=C[C@@H](O)[C@@H](COC(=O)NCc3ccccc3)O2)cc1	none (no result: Granule exo inh, ABCB6 inh MLPCN, VLA-4 inh)
N#Cc1ccsc1NC(=O)CCN1CCN(C(c2ccccc2)c2ccccc2)CC1	Granule exo inh 77 | Exocytosis CP01 inactive
COc1ccccc1/C=C/CN1CCCC(CO)(CCc2ccccc2)C1 (stereo not given)	Granule exo inh 58 | Exocytosis CP01 inactive
Cc1ccc(CNC(=O)CSc2nc3c(sc4ccccc43)c(=O)n2CCCN2CCCC2)cc1	none
CCc1ccc(NC(=O)CSc2nc3ccccc3c(=O)n2CCCC(=O)NCCCN2CCOCC2)cc1	Granule exo inh 63 | Exocytosis CP01 inactive
COc1cccc(-c2csc(NC(=O)Nc3ccccc3)n2)c1	Granule exo inh 88 | Exocytosis CP01 inactive
O=C1ON=C(c2ccccc2)/C1=C/c1ccc(-c2ccccc2[N+](=O)[O-])o1	Granule exo inh 69.5 | Exocytosis CP01 99.4
C(=C\c1nc(N2CCCCCC2)c2ccccc2n1)/c1ccccc1	Granule exo inh 58 | Exocytosis CP01 inactive
CCN(CC)CCNc1nc(-c2ccc(OC)cc2)c(-c2ccc(OC)cc2)s1	Granule exo inh 66 | Exocytosis CP01 inactive
COc1cc(N2C[C@@]3(O)CC[C@@H](O)[C@@H](OC)[C@@H]3[C@@](C)(O)[C@@H]2CC=C(C)C)cc(OC)c1OC	none (no result: Granule exo inh, ABCB6 inh MLPCN, VLA-4 inh)
CN(Cc1ccc(C(C)(C)C)cc1)C(=O)Cc1ccc(S(=O)(=O)N2CCOCC2)s1	none
Cc1ccc(-c2nn3c(C)nnc3c3ccccc23)cc1S(=O)(=O)NC(C)(C)CO	none
CC(C)(C)NC(=O)NC(=O)COC(=O)c1cc[n+]([O-])cc1	none
O=C(NCC(O)CO)c1ccc2[nH]c3ccccc3c2c1 (stereo not given)	none (no result: CaV13 FRET inh)
COc1ccc(-c2cc3nc(C)c(CCC(=O)NCc4ccco4)c(C)n3n2)c(OC)c1	none
COc1cccc(CN(C)C(=O)c2ccc(Oc3ccccc3)cc2)c1OC	Granule exo inh 72.6 | Exocytosis CP01 inactive
O=C(CSc1nc2c(sc3ccccc32)c(=O)n1CCCN1CCCC1)NCc1ccccc1	Granule exo inh 67 | Exocytosis CP01 inactive
O=C(Nc1ccc(F)cc1F)N1CCN(CCc2ccccc2)CC1	none
O=C(N[C@H](c1cccc(Br)c1)[C@@H]1CCCC=C1c1ccccc1)C(F)(F)F	none (no result: Granule exo inh, ABCB6 inh MLPCN, VLA-4 inh)
N#Cc1cn(CCCOc2ccccc2)c2ccccc12	Granule exo inh 67.2 (no result: CaV13 FRET inh) | Exocytosis CP01 inactive
CCOc1ccccc1C(=O)Nc1ccc(C(=O)c2ccccc2)cc1	Granule exo inh 60.3 | Exocytosis CP01 inactive
CCOC(=O)c1c(NC(=O)COc2ccccc2OCC)sc2c1CC(C)(C)NC2(C)C	Granule exo inh 68 (no result: CaV13 FRET inh) | Exocytosis CP01 100
c1ccc(-c2csc3ncnc(N4CCN(Cc5ccc6c(c5)OCO6)CC4)c23)cc1	Granule exo inh 76.5 | Exocytosis CP01 inactive

From PubChem BioAssay
